RORg inh – blocks mouse ROR gamma transcriptional activity | actives 5.4% (n = 310,000) | P51450 | Potency, µM (titrated, usually from 53.6 µM), for the others: at the top dose activity change, negative = inhibition, hits mostly inhibitors | Drosophila S2 Gal4-RORgamma UAS-luciferase reporter, 20 h; also: % is scaled to controls: 0 for no effect and ±100 for the full control effect; nearly all actives have a fitted effect of over 60% in size
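A Gal4/UAS one-hybrid system in insect cells: metallothionein-promoter Gal4–ROR gamma fusion plus Photinus luciferase reporter. Copper sulfate 700 uM final, 20 hr ambient incubation, luminescent detection after 10 min with reagent.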
PINK1 modulator – modulators of PINK1 expression; AID 624263; actives 0.2% (n = 410,000); PINK1 immunofluorescence, high-content cytometry, 24 h; Potency, µM (series often up to 76.6 µM), for inactives: at the top dose activation (PINK1 increase), hits mostly activators; active = well fitted activation curve with a large enough effect; inconclusive = small, poorly fitted or top-dose-only effect; cell line not stated here; also: % of control where 0% means no effect; nearly all actives have a fitted effect of over 65% in size
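Decision-based qHTS: stable cells, 24 h exposure to five compound concentrations, CCCP as control. Fixed cells stained for PINK1 plus nuclear, mitochondrial and cell markers, cytometer read.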
Epigenetic reg – derepresses silenced GFP reporter in murine cells; actives 0.2% (n = 280,000); Potency, µM (doses to about 53.9 µM), for inactives: at the top dose GFP activation, usual class: activators; murine LDR cells, GFP reporter derepression, 30 h; also: % of control where 0% means no effect; nearly all actives have a fitted effect of over 60% in size
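GFP-positive cell count by laser-scanning cytometry (objects 20–120 um) after 30 h, 37 C compound exposure of murine LDR cells; reporter is CMV-GFP integrated at a silenced locus, inducible by HDAC or DNMT inhibitors.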
Gal4-VP16 FLuc – counter-screen for ROR gamma inhibitors: Gal4-VP16 reporter; actives 3.5% (n = 310,000); Potency, µM (top dose mostly 53.6 µM), without a hit: at the highest dose activity, negative = inhibition, most hits filed as inhibitors; Drosophila S2 Gal4-VP16 UAS-luciferase, luminescence, 20 h; AID 2546;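 also: Gal4-VP16 expression switched on by copper sulfate through the metallothionein promoter; % is scaled to controls: 0 for no effect and ±100 for the full control effect; nearly all actives have a fitted effect of over 50% in size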
ClpP mod – qHTS Assay for Activators of ClpP; purified B. subtilis ClpP, FRET peptide cleavage, 20 min; Potency, µM (doses to about 57.5 µM), for the others: at the top dose activity change, negative = active; actives 1.9% (n = 340,000); AID 651965, 2013; active = well fitted falling curve with a large enough effect; inconclusive = small, poorly fitted or top-dose-only effect; inactive = no such curve, though single readings can be large or run the other way; also: the source files actives as falling curves though it sought activators and does not explain the sign; nearly all actives have a fitted effect of over 65% in size
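FRET quenching reversal measured ClpP activation: 10 microg/mL B. subtilis ClpP at pH 8 with the FRET-FV decapeptide, read at 430 nm after 320 nm excitation. The 20-min minus 0-min signal was scaled between DMSO/no-enzyme wells and ADEP (5.8 microM final).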
Sfp PPTase inh – Sfp phosphopantetheinyl transferase inhibition. Potency, µM, for inactives: largest response in the series, negative = inhibition, most hits filed as inhibitors. actives 3.5% (n = 310,000). Biochemical Sfp PPTase activity, qHTS;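 also: the enzyme is Sfp with the accession as filed and its product quenches rhodamine fluorescence; 0% = enzyme reaction without inhibitor and -100% = no enzyme wells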
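Fluorescence-quenching assay with 15 nM Sfp, 5 uM rhodamine-CoA and 12.5 uM BHQ-2-labelled ybbR peptide in pH 7.6 Hepes/MgCl2 buffer. Enzyme was pre-incubated with compound for 15 min at room temperature. Rate was taken from the 30-min fluorescence change (525/598 nm).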
An asterisk follows results filed as active; ? = inconclusive; . = no result given; [ ] = remark or other dose. A selection: hits, their analogues and other compounds. The true share with any hit is near 8.1%. Unless noted, calls follow the shape of the dose curve; as a rule, active = well fitted curve in the direction sought with a large enough effect; inconclusive = small, poorly fitted or top-dose-only effect, or another doubt; inactive = no such curve, though single readings can be large; an effect the other way counts as inactive or inconclusive. Potency is read from the fitted curve at half-maximal effect.

SMILES	RORg inh	PINK1 modulator	Epigenetic reg	Gal4-VP16 FLuc	ClpP mod	Sfp PPTase inh
C=C1C(=O)OC2C1CCC(C)=C1C(=O)C3OC3(C)C12 (centres undefined)	.	1%	.	.	0%	.
Cc1ccc(NC(=S)NC2CCCCC2)cc1S(=O)(=O)N(C)C	13µM*	3%	-1%	?	.	-45%
COCCCNC(=S)NCCNc1nc2c(C)c(C)ccc2cc1C#N	18µM*	5%	0%	?	.	-2%
Cc1coc(NC(=O)CSc2nc(-c3ccncc3)cc(C(F)(F)F)c2C#N)n1	10%	?	13µM*	10%	14%	1%
COc1cc(C)c(CN2CCOc3ccc(C(O)c4cccnc4)cc3C2)cc1C (centres undefined)	.	0%	.	.	.	.
CC(C)c1ccc(NC(=O)C(C)N(c2ccccc2)S(C)(=O)=O)cc1 (centres undefined)	.	3%	0%	.	-3%	.
CCCCc1c(C)c2ccc(OC)c(/C(C)=N\O)c2oc1=O	17%	1%	1%	-3%	8.9µM*	26%
CCN(CC)CCOC(=O)C1(c2ccc(OC)c(OC)c2)CCCC1	-41%	0%[38.3 µM]	1%	-17%	0%	79µM*
O=C(Nc1ccc2ccccc2c1)c1ccc(Cl)cc1Cl	7.9µM*	4%	1%	?	9%	8%
Cc1nc(-c2ccccc2)sc1C(=O)NN	13µM*	11%	0%	11µM*	1%	10%
O=C(CCc1ccc(S(=O)(=O)NC2CCCCC2)cc1)NCc1ccccn1	17%	-2%	0%	5%	.	40µM*
c1cncc(CNc2nc(-c3ccoc3)nc3ccccc23)c1	4%	-1%	0%	6%	.	40µM*
CC(=O)C1=C(C)NC(SCC(=O)c2ccc(Cl)cc2)=C(C#N)C1CC(C)C (centres undefined)	11µM*	-1%	-2%	?	25µM*	13µM*
Fc1ccccc1C(NCCc1ccc(Cl)cc1)c1nnc(-c2ccccc2)o1 (centres undefined)	.	6%	4%	.	?	.
O=C1CN(C(=O)COc2ccc(Cl)c(Cl)c2)c2ccccc2N1	.	2%	.	.	2%	.
CCCOc1ccc(C2c3c(-c4ccccc4O)n[nH]c3C(=O)N2Cc2ccncc2)cc1OCC (centres undefined)	.	3%	9%	.	0%	.
O=C1CS/C(=N/N=C\c2ccn[nH]2)N1	10µM*	0%	0%	?	-1%	56µM*
Cc1cccc(NCc2n[nH]c(=S)n2-c2ccccc2)c1	10µM*	-1%	1%	-18%	-2%	?
CCN(CC)c1ccc(C=C2C(=O)OC(c3ccccc3)OC2=O)cc1 (centres undefined)	-15%	2%	1%	8%	.	9%
O=C(O)CC12CC3CC(C1)CC(n1ncc(NCc4ccccc4Cl)c(Cl)c1=O)(C3)C2	?	-1%	0%	?	-2%	-17%
O=C(Nc1ncnc2sc3c(c12)CCCCC3)c1ccccc1	11µM*	.	0%	20µM*	-3%	7%
N=c1c(S(=O)(=O)c2ccc(Cl)cc2)cc2c(=O)n3ccccc3nc2n1CCN1CCOCC1	-8%	3%	4%	0%	?	4%
O=C(CCCN1C(=O)/C(=C\c2cccs2)SC1=S)NNC(=O)c1cccnc1	5.6µM*	5%	3%	?	.	15%
COc1cc(C(=O)NNC(=S)Nc2ccc(S(N)(=O)=O)cc2)cc(OC)c1OC	-18%	3%	2%	-3%	.	13µM*
NC(N)=NS(=O)(=O)c1ccc(NC(=S)NC(=O)c2ccncc2)cc1	-41%	-1%	.	0%	.	50µM*
SMILES	RORg inh	PINK1 modulator	Epigenetic reg	Gal4-VP16 FLuc	ClpP mod	Sfp PPTase inh
CCOc1ccc(CNS(=O)(=O)c2cc3c(cc2C)NC(=O)CO3)cc1OC	.	-1%	-4%	.	2%	.
Cn1c(O)c(N=NC(=O)Cc2c[nH]c3ccccc23)c2ccccc21	.	0%	.	.	3.2µM*	.
Cc1ccc(/C=c2\sc3n(c2=O)CN(c2ccc(Br)cc2)CN=3)o1	-20%	-1%	0%	-3%	-1%	10µM*
CCc1ccc(OC(=O)/C=C/c2ccco2)cc1	10%	1%	.	1%	0%	-12%
Cc1ccc(C(=O)COC(=O)c2cccc(NC(=O)c3ccc(Cl)cc3Cl)c2)cc1	.	2%	0%	.	-2%	.
CCN(CC)C(=O)c1sc2nc(Cc3ccccc3)[nH]c(=O)c2c1C	-5%	-1%	-1%	3%	.	-2%
Cc1cccc2nc(COc3ccc4ccccc4c3Br)cn12	8.9µM*	1%	-4%	?	.	?
CN(C)c1ccc(/C=C/c2ccnc3c(-c4ccccc4)cccc23)cc1	.	.	.	.	2%	.
Cc1cc(C2=CC(C)(c3cc(C)oc3C)Nc3nc(C(F)(F)F)nn32)c(C)o1 (centres undefined)	8%	.	0%	-3%	.	13µM*
COc1ccc(C(=O)Nc2cccc(C(=O)N/N=C/c3ccc(OC)cc3OC)c2)cc1	10µM*	0%	.	14µM*	?	11%
CCOC(=O)c1c(NC(=O)OC)sc2c1CCC2	-1%	2%	0%	2%	-8%	32µM*
Cc1ccc(S(=O)(=O)N(C(=O)c2ccncc2)c2ccc(OC(=O)c3ccncc3)c3ccccc23)c(C)c1	?	0%	7%	?	2%	45µM*
O=C(O)CCC(=O)N1N=C(c2cccs2)CC1c1cn(-c2ccccc2)nc1-c1ccccc1 (centres undefined)	28%	-1%	-3%	-12%	14µM*	-5%
Cc1ccc(C(CC(=O)NCC2(c3ccccc3)CCCC2)c2ccccc2)c(O)c1 (centres undefined)	.	?	1%	.	-8%	.
C/C(Cn1nnc([N+](=O)[O-])n1)=N\NC(=O)c1ccccc1Cl	?	4%[38.3 µM]	0%	?	1%	?
COc1cccc(-n2nc(C#N)c(Cl)cc2=O)c1	3.5µM*	6%	?	7.1µM*	.	2%
Cc1ccc(C(=O)N/N=C\c2ccc([N+](=O)[O-])s2)cn1	2.8µM*	1%	2%	3.2µM*	0%	3%
O=C(N/N=C/C=C/c1ccco1)/C(=C/c1ccccc1)NC(=O)c1ccccc1	13µM*	4%	1%	?	0%	45µM*
COCCNc1ncnc2ccc(-c3ccccc3C(F)(F)F)cc12	?	1%	.	-15%	.	56µM*

Bioassay records (PubChem)
